# Source: PubChem BioAssay AID492996 (Johns Hopkins Ion Channel Center, 2010)
# Entries with a potency or affinity are not part of this list. Active and inactive are the calls of the source.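 How the source made its calls: active means peak inhibition of the TRPC4 channel signal over 30% at some dose, with a fitted dose response curve; inactive means no inhibition or no dose response curve.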
# Target: Short transient receptor potential channel 4 (Mus musculus) (UniProt Q9QUQ5)
# Test: TRPC4 inhibition under acetylcholine activation, SAR follow-up, cell-based, acetylcholine stimulus, HEK293 TRPC4, Fluo-4 (AID 492996)
# Short transient receptor potential channel 4 (Mus musculus), sequence (Q9QUQ5 whole entry, looked up): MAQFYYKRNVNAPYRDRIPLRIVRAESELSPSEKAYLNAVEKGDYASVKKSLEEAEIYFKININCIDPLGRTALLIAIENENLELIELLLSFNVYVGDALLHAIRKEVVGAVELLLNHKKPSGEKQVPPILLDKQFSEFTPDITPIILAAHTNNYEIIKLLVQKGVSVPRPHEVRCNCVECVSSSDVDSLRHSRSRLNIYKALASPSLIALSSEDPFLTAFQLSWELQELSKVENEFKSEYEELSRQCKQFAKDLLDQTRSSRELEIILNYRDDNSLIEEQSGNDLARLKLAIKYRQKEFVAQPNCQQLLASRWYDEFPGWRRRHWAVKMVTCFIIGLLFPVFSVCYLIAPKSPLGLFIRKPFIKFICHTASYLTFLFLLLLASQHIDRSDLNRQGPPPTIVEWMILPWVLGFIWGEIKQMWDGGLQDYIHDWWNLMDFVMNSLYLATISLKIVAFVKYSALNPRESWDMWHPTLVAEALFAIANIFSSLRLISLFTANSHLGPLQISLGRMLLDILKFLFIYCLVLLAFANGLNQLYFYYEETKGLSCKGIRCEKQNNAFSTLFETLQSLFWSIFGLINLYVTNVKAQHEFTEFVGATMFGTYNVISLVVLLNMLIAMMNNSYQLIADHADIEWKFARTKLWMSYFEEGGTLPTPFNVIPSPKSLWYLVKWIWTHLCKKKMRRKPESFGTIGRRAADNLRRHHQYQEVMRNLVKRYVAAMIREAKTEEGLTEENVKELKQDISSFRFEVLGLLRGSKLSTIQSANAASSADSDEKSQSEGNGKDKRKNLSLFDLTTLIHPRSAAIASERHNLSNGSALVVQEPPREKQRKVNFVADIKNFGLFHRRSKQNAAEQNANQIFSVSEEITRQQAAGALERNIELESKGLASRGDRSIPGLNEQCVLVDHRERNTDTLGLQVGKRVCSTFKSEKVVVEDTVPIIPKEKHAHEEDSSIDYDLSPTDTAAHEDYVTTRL
smiles,measurement,value
Cc1cc(N2CCNCC2)nc2ccccc12,outcome,inactive
